From PubChem BioAssay (NCATS)
Records with an inconclusive call do not appear. Unmarked numbers belong to inactive results. Activity calls are given as the source filed them. The call rests on the fitted dose curve; in most records, active means well fitted inhibition curve with a large enough effect; inconclusive means small, poorly fitted or top-dose-only effect; inactive means no such curve, though single readings can be large or run the other way.

Target: Thioredoxin reductase 1, cytoplasmic (Rattus norvegicus) (UniProt O89049)
Test: qHTS Assay for Inhibitors of Mammalian Selenoprotein Thioredoxin Reductase 1 (TrxR1) (AID 488773); further: nearly all actives have a fitted effect of over 40% in size
Settings: purified TrxR1 enzyme activity; Potency: inhibition; series mostly up to 57.1 µM; activity change, negative = inhibition: at the top concentration
Source text: The selenoprotein thioredoxin reductase (TrxR; EC 1.8.1.9) is a FAD containing homodimeric pyridine nucleotide-disulfide oxidoreductase with many cellular roles. Together with NADPH and its prime substrate thioredoxin (Trx), the enzyme forms the core of the Trx system. The mammalian Trx system exerts a wide spectrum of functions including redox regulation, antioxidant defense, regulation of transcription factors as well as support of cell growth and replication. Many of these functions involve the reduction of Trx, which may subsequently reduce a number of different substrates including ribonucleotide reductase, peroxiredoxins or NFkB. Mammalian TrxR itself also has a broad substrate specificity, reducing both protein and non-protein substrates, including low molecular weight compounds such as dehydroascorbate, lipoic acid, ubiquinone, and juglone. In addition, several drugs in clinical use for anticancer treatment are indeed known to target TrxR1.
This BioAssay is a validation of an NADPH fluorescence-based, dual-purpose qHTS rTrxR1 assay designed to find potential inhibitors and substrates of rTrxR1. For this particular BioAssay, actives are potential inhibitors. See related BioAssay for substrate data deposition.
Assay protocol: 2 uL of reagents (buffer in column 4 as negative control and 90 nM rTrxR1 in columns 1-3 and 5-48) were dispensed into Greiner black solid-bottom 1,536-well assay plates, followed by 1 uL of NADPH (400 uM final concentration) to each well. The plates were centrifuged at 1000 rpm for 15 seconds and subsequently incubated for 5 min at room temperature (~22 deg C) to allow for rTrxR1 reduction. Compounds (23 nL) were then transferred via Kalypsys pin tool equipped with 1536-pin array (10 nL slotted pins, V&P Scientific, San Diego, CA). In addition, a duplicate 2-fold serial dilution of the control compounds auranofin, a known gold-based TrxR1 inhibitor, and juglone (5-hydroxy-1,4-naphthoquinone), a natural TrxR1 substrate, were pin-transferred to columns 2 and 3, respectively. After incubation for 15 min at room temperature (~22 deg C), 1 uL of selenite (400 uM final concentration) were dispensed to each well. The plate was immediately transferred to a ViewLux high-throughput CCD imager (PerkinElmer), wherein kinetic measurements of NADPH fluorescence (Ex 340 nm, Em 450 nm) were acquired (8 minute kinetic read, see Table 1). Read 1 was utilized to assess the capacity of a compound to serve as an rTrxR1 substrate, i.e. a decrease in NADPH fluorescence compared to the no-compound background is an indication of a substrate behavior for that particular compound. For inhibitory activity of a compound, delta values, computed as the difference in fluorescence intensity between the first and last reads of an 8-minute time kinetic window, were used. All reagents were diluted in an assay buffer consisting of 50 mM Tris-HCl, pH 7.5, 2 mM EDTA, and 0.01% Tween-20.
Throughout the screen, reagent bottle and all liquid lines were made light-tight to minimize reagent degradation. All screening operations were performed on a fully integrated robotic system (Kalypsys, San Diego, CA) containing one RX-130 and two RX-90 anthropomorphic robotic arms (Staubli, Duncan, SC). Library plates were screened starting from the lowest and proceeding to the highest concentration, and a 'double-pinning' step of the highest concentration was required to access higher concentrations of compounds. Vehicle-only plates, with DMSO being pin-transferred to the columns 5-48, were inserted uniformly at the beginning and the end of each library in order to monitor and record any shifts in the background, which can be affected by reagent dispensers or loss in enzyme activity over time. Screening data were corrected, normalized, and concentration-effect relationships were derived by using publicly-available curve fitting algorithms developed in-house (http://ncgc.nih.gov/pub/openhts).
On the % scale 0 is the no-effect control and ±100 the full control effect; potency means the concentration at half of the fitted maximal effect.

Chain of Thioredoxin reductase 1, cytoplasmic (Rattus norvegicus) (O89049 whole entry, looked up): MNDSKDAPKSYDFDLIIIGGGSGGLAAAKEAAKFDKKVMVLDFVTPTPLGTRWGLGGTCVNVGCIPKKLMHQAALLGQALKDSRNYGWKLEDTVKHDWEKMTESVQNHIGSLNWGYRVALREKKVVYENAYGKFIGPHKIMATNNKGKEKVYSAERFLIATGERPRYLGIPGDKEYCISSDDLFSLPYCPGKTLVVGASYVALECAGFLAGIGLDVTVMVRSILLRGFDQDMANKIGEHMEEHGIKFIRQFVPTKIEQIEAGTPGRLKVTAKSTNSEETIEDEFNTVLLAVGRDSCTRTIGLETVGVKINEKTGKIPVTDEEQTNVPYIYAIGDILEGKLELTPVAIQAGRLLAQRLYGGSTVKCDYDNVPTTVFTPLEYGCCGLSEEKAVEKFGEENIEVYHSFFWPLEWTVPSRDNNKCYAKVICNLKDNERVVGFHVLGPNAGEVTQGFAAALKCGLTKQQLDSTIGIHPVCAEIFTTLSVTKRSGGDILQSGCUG

Row | Compound | activity change, negative = inhibition | Potency
1 | COc1ccc2c(c1)c(CC(=O)O)c(C)n2Cc1ccc(Cl)cc1 | -16.6% | –
2 | O=C(O)c1ccccc1Nc1cccc(OCc2ccc3ccccc3n2)c1 | -9.93% | –
3 | c1ccc2c(c1)CC(N1CCN(c3cccc4c3OCCO4)CC1)C2 | 12.5% | –
4 | NC/C=C\C(=O)O | -5.41% | –
5 | N[C@@H](CS(=O)O)C(=O)O | 0.7% | –
6 | CCCCCCCCCC(=O)NC(CN1CCOCC1)[C@H](O)c1ccccc1 (stereo not given in full) | -4.04% | –
7 | CNC(=O)c1cc2c(cn1)[nH]c1ccccc12 | -1.93% | –
8 | O=C1C2C=CC=CC2=NC(=S)N1CCN1CCC(=C(c2ccc(F)cc2)c2ccc(F)cc2)CC1 (stereo not given) | -1.48% | –
9 | C[C@H](O)C(=O)C1=Nc2c(nc(N)[nH]c2=O)NC1 | -11.8% | –
10 | O=[N+]([O-])c1cccc2c(Br)[nH]nc12 | -6.21% | –
11 | CC[n+]1c(/C=C/C=C2/N(C)c3ccccc3C2(C)C)sc2ccccc21 | -16.5% | –
12 | NOCC(=O)O | 2.48% | –
13 | NCC(O)(CS(=O)(=O)O)c1ccc(Cl)cc1 (stereo not given) | -1.06% | –
14 | COc1ccc(NC(=O)c2ccc(-c3ccc(-c4noc(C)n4)cc3C)cc2)cc1N1CCN(C)CC1 | -20.6% | –
15 | CCc1ccc2c(-c3cccc(Cl)c3)nc(=O)n(CC)c2n1 | -5.41% | –
16 | O=C(O)c1cc(=O)cc(C(=O)O)[nH]1 | 2.59% | –
17 | CCCCCC(O)CCCC(=O)O (stereo not given) | -5.37% | –
18 | NC1CONC1=O (stereo not given) | -5.08% | –
19 | Cc1ccccc1/C=C/C1=NCCN1 | -24.3% | –
20 | NCCCNCCCCNCCCN | 3.69% | –

Row | Compound | activity change, negative = inhibition | Potency
21 | CC[N+](CC)(CC)CC(=O)Nc1c(C)cccc1C | -4.47% | –
22 | CCCn1c(=O)c2[nH]c(C3CCCC3)nc2n(CCC)c1=O | -3.4% | –
23 | CN1CCC2(CCN3CCc4c(oc5ccccc45)C3C2)N(C)C1=O (stereo not given) | -6% | –
24 | CCN(c1nc(N)c(C(=O)N=C(N)N)nc1Cl)C(C)C | -12.5% | –
25 | COc1cc(CNC(=O)CCCCCCC(C)C)ccc1O | -7.59% | –
26 | NC(=O)c1ccccc1 | -9.6% | –
27 | Nc1ncnc2c1ncn2C1CCCC1 | -1.85% | –
28 | Nc1nc2c(cnn2CCc2ccccc2)c2nc(-c3ccco3)nn12 | 0.561% | –
29 | CSC(=N)N | -0.563% | –
30 | COC(=O)C(N)Cc1ccc(Cl)cc1 (stereo not given) | 5.24% | –
31 | CCCCS(=N)(=O)CC[C@H](N)C(=O)O (stereo not given in full) | 4.04% | –
32 | CNCCc1cnc(CCC(c2ccccc2)c2ccccc2)[nH]1 | -4.13% | –
33 | O=[N+]([O-])c1cccc2cn[nH]c12 | -12.3% | –
34 | COc1ccc2c(c1)CCC1C2CC[C@@]2(C)C1CC[C@@H]2NCCCCCCN1C(=O)C=CC1=O (stereo not given in full) | 2.5% | –
35 | COc1ccc(-c2ccc(N)[n+](CCCC(=O)O)n2)cc1 | -6.04% | –
36 | CC(C)Cn1c(=O)n(C)c(=O)c2[nH]cnc21 | 7.17% | –
37 | NC1(C(=O)O)CCc2cc(C(=O)O)ccc21 (stereo not given) | – | 16.8 µM (active)
38 | OC[C@H]1NC[C@@H](O)[C@@H]1O | -16.7% | –
39 | O=c1ccc2c(OCCCCc3ccccc3)c3ccoc3cc2o1 | -3.5% | –
40 | N=C(N)c1ccc(OCCCCCOc2ccc(C(=N)N)cc2)cc1 (tested in a mixture with another compound) | 3.03% | –
